High-throughput results from PubChem BioAssay.
M1 ag parental – counter-screen for M1 agonists: effect in parental CHO-K1 cells; activation, % at 3 µM; Fluo-8 calcium fluorescence; scaled to maximal ATP response, vehicle zero; 360,000 compounds, 0.48% hits; AID 602248, 2012; in the data active means activation above about 15%;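 further: untransfected CHO-K1 host cells lacking M1 receptor as counterscreen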
CHRM1 PAM – human M1 muscarinic receptor positive allosteric modulators, primary screen, CHO-K1 cells, Fluo-8 calcium fluorescence, 1536-well; Muscarinic acetylcholine receptor M1 (Homo sapiens), P11229; CHO-K1 hM1, ACh EC20; 0% = ACh EC20, 100% = maximal ACh; activation, % at 3 µM; 360,000 compounds, 0.088% hits; in the data active means activation above about 19%, passing the limit was not always enough
Target sequence (P11229 whole entry, looked up): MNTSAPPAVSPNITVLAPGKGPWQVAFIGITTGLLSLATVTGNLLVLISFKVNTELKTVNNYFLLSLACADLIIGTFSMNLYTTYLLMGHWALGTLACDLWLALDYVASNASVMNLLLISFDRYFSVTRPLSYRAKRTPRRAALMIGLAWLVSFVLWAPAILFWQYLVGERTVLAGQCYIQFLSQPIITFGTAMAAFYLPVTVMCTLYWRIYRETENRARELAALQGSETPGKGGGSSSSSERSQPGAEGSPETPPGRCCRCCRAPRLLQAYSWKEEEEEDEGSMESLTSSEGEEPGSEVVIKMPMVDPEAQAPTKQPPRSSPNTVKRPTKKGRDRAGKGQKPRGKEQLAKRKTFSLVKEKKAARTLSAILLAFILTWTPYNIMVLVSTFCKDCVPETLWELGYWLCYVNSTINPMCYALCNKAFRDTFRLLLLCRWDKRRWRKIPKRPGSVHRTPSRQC
M1 PAM parental – nonselective calcium activators in parental CHO-K1 cells, primary screen, counter-screen for M1 PAM project, cell-based, Fluo-8 calcium fluorescence, full deck, 1536-well; ATP EC20; 0% at ATP EC20, 100% at ATP max; AID 602247, 2012; 360,000 compounds, 0.02% hits; activation, % at 3 µM;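 active means activation above the run cutoff, the mean activation of all test compounds plus 3 SD, cut at about 40% in these data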;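 further: peak over basal fluorescence ratio in a 140 s read after ATP addition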
CHRM1 agonist – human M1 muscarinic receptor agonists, primary screen, Fluo-8 calcium fluorescence, CHO-K1 cells, HTS | CHO-K1 hM1, agonist mode; 0% DMSO, 100% acetylcholine EC100 | activation, % at 3 µM | 360,000 compounds, 0.33% hits;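 active means activation above the run's mean compound activation plus 3 SD, cut at about 16% in these data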;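 further: peak over basal fluorescence ratio within a 140 s kinetic read after compound addition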
CHRM1 antagonist – human M1 muscarinic receptor antagonists, primary screen, CHO-K1 cells, Fluo-8 calcium fluorescence, 1536-well | inhibition, % at 3 µM | CHO-K1 hM1, ACh EC80 antagonist | AID 588852, 2011 | 360,000 compounds, 1.3% hits | Muscarinic acetylcholine receptor M1 (Homo sapiens), P11229;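 active means percent inhibition above its own plate's cutoff, namely the mean of that plate's compound wells plus 3 SD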;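 further: peak over basal fluorescence ratio during 140 s after agonist addition; 0% = ACh EC80 plus DMSO and 100% = DMSO alone without agonist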
CHO-K1 Ca antag – nonselective inhibitor or artifact in parental CHO-K1 cells; ATP-induced calcium, Fluo-8 fluorescence; inhibition, % at 3 µM; 360,000 compounds, 0.6% hits;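 active means inhibition above a per-plate cutoff, the plate's mean sample inhibition plus 3 SD, cut at about 24% in these data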;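 further: 0% = DMSO plus EC80 ATP and 100% = DMSO alone without ATP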
Starred values were filed as active, the others as inactive. This is a sample that favours compounds with a hit; in the whole collection about 2.4% have one here.

For CCCCCNC(=O)c1ccc(NC(=O)CC2SC(N3CCCC3)=NC2=O)cc1 (stereo not given) the results were M1 ag parental 0, CHRM1 PAM 4, M1 PAM parental 18, CHRM1 agonist -5, CHRM1 antagonist -11 and CHO-K1 Ca antag -8.
O=C(CCC(=O)N1CCN(C2CCCCC2)CC1)Nc1nnc(C(F)(F)F)s1 was read as M1 ag parental 1, CHRM1 PAM 6, M1 PAM parental 5, CHRM1 agonist 4, CHRM1 antagonist 4 and CHO-K1 Ca antag -3.
Screening COC(=O)c1ccc(CSc2ncnc3c2oc2ccccc23)o1 returned M1 ag parental 1, CHRM1 PAM 9, M1 PAM parental 15, CHRM1 agonist -3, CHRM1 antagonist -17 and CHO-K1 Ca antag -9.
C=C(C)CSc1nc2sc3c(c2c(=O)n1C1CCCCC1)CCN(C)C3 was read as M1 ag parental 0, CHRM1 PAM -22, M1 PAM parental 12, CHRM1 agonist -7, CHRM1 antagonist 31* and CHO-K1 Ca antag -16.
`CS(=O)(=O)N1CCCC(C(=O)Nc2cccc(F)c2)C1` (stereo not given) gave M1 ag parental 0, CHRM1 PAM 32*, M1 PAM parental 17, CHRM1 agonist 2, CHRM1 antagonist -35 and CHO-K1 Ca antag -10.
For COc1ccc(NC(=O)CCNC(=O)C2CCN(S(=O)(=O)c3ccc(OC)cc3)CC2)cc1 the results were M1 ag parental 1, CHRM1 PAM 7, M1 PAM parental 1, CHRM1 agonist -1, CHRM1 antagonist -5 and CHO-K1 Ca antag -5.
For COc1ccc(NC(=O)CN(C)C(=O)c2ccc(NS(=O)(=O)c3cccc([N+](=O)[O-])c3)cc2)cc1 the results were M1 ag parental 0, CHRM1 PAM 8, M1 PAM parental -29, CHRM1 agonist -4, CHRM1 antagonist -15 and CHO-K1 Ca antag 33*.
Screening O=C(NC(=O)c1ccccc1O)c1ccc2c(c1)CCO2 returned M1 ag parental 1, CHRM1 PAM 5, M1 PAM parental 8, CHRM1 agonist -1, CHRM1 antagonist -6 and CHO-K1 Ca antag -4.
Screening N#Cc1ccc(CN2CCN(C(=O)CC(NC(=O)c3ccccc3)c3ccccc3)CC2)cc1 (stereo not given) returned M1 ag parental 3, CHRM1 PAM -4, M1 PAM parental 2, CHRM1 agonist 1, CHRM1 antagonist 6 and CHO-K1 Ca antag -12.
Screening NC(=O)c1ccc(NC(=O)Cc2csc(-c3ccccc3)n2)cc1 returned M1 ag parental 1, CHRM1 PAM 7, M1 PAM parental 0, CHRM1 agonist -1, CHRM1 antagonist -9 and CHO-K1 Ca antag -6.
CCOC(=O)N1CCN(C(=O)CN(C)S(=O)(=O)c2ccc(F)cc2)CC1 was read as M1 ag parental 15, CHRM1 PAM 8, M1 PAM parental -2, CHRM1 agonist 1, CHRM1 antagonist -3 and CHO-K1 Ca antag 3.
Screening CCN(CC)CCCn1c(C)cc2c(c1=O)C(c1cccc(Cl)c1)C(C#N)=C(N)O2 (stereo not given) returned M1 ag parental 0, CHRM1 PAM -19, M1 PAM parental 1, CHRM1 agonist -6, CHRM1 antagonist 60* and CHO-K1 Ca antag 3.
Screening O=C(OCCC12CC3CC(CC(C3)C1)C2)c1ccc(NCc2cc(O)ccc2O)cc1 returned M1 ag parental 0, CHRM1 PAM 35*, M1 PAM parental -6, CHRM1 agonist 13, CHRM1 antagonist -11 and CHO-K1 Ca antag -5.
CCCCNC(=O)C1(C)CCC(=O)N1CCc1c[nH]c2ccccc12 (stereo not given) was read as M1 ag parental 1, CHRM1 PAM 12, M1 PAM parental 7, CHRM1 agonist -4, CHRM1 antagonist -7 and CHO-K1 Ca antag 8.
For CN1C(=O)c2ccc(Oc3ccccc3)cc2C1=O the results were M1 ag parental 4, CHRM1 PAM 1, M1 PAM parental 3, CHRM1 agonist -3, CHRM1 antagonist -8 and CHO-K1 Ca antag -3.
Clc1ncnc2c1oc1ccccc12 was read as M1 ag parental 1, CHRM1 PAM 5, M1 PAM parental 21, CHRM1 agonist -3, CHRM1 antagonist -9 and CHO-K1 Ca antag -19.
Screening CC1(C)CC[C@]2(C(=O)O)CC[C@]3(CO)C(=CCC4[C@@]5(C)C[C@H](O)[C@H](O)[C@@](C)(C(=O)O)C5CC[C@]43C)[C@@H]2C1 (stereo not given in full) returned M1 ag parental 0, CHRM1 PAM 27*, M1 PAM parental 1, CHRM1 agonist 8, CHRM1 antagonist -8 and CHO-K1 Ca antag -16.
CCOc1ccc(S(=O)(=O)N2CCCCC2)cc1NC(=O)CN1C(=O)NC(CC)(c2ccccc2)C1=O (stereo not given) was read as M1 ag parental 4, CHRM1 PAM 6, M1 PAM parental -5, CHRM1 agonist -2, CHRM1 antagonist -11 and CHO-K1 Ca antag 9.
`CC(NC(=O)c1ccco1)C(c1cccs1)N1CCN(c2ccc(F)cc2)CC1` (stereo not given) gave M1 ag parental 3, CHRM1 PAM -18, M1 PAM parental 14, CHRM1 agonist -9, CHRM1 antagonist 51* and CHO-K1 Ca antag -5.
`CN(C)C(CNC(=O)c1ccc(C2SCCS2)cc1)c1ccccc1` (stereo not given) gave M1 ag parental 1, CHRM1 PAM -27, M1 PAM parental 8, CHRM1 agonist -13, CHRM1 antagonist 38* and CHO-K1 Ca antag -19.
`COc1cccc2c(=O)n(CC(=O)Nc3ccc(F)cc3F)ccc12` gave M1 ag parental 0, CHRM1 PAM -3, M1 PAM parental -6, CHRM1 agonist -1, CHRM1 antagonist 28* and CHO-K1 Ca antag 11.
Screening CCN(C(=O)c1ccc(C(C)(C)C)cc1)c1nnc(Cn2nnc3ccccc32)s1 returned M1 ag parental 8, CHRM1 PAM -19, M1 PAM parental -7, CHRM1 agonist 0, CHRM1 antagonist 37* and CHO-K1 Ca antag 31*.
For Cc1nc(NC(=O)c2cccnc2Cl)sc1C the results were M1 ag parental 0, CHRM1 PAM 1, M1 PAM parental -22, CHRM1 agonist -2, CHRM1 antagonist -1 and CHO-K1 Ca antag 8.
COc1cc(C(O)c2nc(-c3cccc(C(C)C)c3)cs2)ccc1F (stereo not given) was read as M1 ag parental 1, CHRM1 PAM -8, M1 PAM parental 0, CHRM1 agonist -4, CHRM1 antagonist 8 and CHO-K1 Ca antag 3.
For COc1ccc(-c2cc(C(F)(F)F)n3nc(C(=O)Nc4c(C)n(C)n(-c5ccccc5)c4=O)c(Cl)c3n2)cc1 the results were M1 ag parental 0, CHRM1 PAM -9, M1 PAM parental -15, CHRM1 agonist -6, CHRM1 antagonist 1 and CHO-K1 Ca antag 26*.
